Measurements: the supplement of paper PMC11732987, “Enantioselective OTUD7B fragment discovery through chemoproteomics screening and high-throughput optimisation” (Communications Chemistry, 2025)

Key:
Experiment in all cases: log2 ratio of Biotin-Ahx-Ub-VS probe labelling (fragment/DMSO); higher = less target engagement (more negative = stronger competition), active = hit call of the paper (q ≤ 0.05, log2 ratio ≤ -1)
Settings in all cases: compound concentration: 200 uM; treatment time: 3 h
USP19 = biological target: T1, USP19 (UniProt O94966)
T1 sequence (whole entry): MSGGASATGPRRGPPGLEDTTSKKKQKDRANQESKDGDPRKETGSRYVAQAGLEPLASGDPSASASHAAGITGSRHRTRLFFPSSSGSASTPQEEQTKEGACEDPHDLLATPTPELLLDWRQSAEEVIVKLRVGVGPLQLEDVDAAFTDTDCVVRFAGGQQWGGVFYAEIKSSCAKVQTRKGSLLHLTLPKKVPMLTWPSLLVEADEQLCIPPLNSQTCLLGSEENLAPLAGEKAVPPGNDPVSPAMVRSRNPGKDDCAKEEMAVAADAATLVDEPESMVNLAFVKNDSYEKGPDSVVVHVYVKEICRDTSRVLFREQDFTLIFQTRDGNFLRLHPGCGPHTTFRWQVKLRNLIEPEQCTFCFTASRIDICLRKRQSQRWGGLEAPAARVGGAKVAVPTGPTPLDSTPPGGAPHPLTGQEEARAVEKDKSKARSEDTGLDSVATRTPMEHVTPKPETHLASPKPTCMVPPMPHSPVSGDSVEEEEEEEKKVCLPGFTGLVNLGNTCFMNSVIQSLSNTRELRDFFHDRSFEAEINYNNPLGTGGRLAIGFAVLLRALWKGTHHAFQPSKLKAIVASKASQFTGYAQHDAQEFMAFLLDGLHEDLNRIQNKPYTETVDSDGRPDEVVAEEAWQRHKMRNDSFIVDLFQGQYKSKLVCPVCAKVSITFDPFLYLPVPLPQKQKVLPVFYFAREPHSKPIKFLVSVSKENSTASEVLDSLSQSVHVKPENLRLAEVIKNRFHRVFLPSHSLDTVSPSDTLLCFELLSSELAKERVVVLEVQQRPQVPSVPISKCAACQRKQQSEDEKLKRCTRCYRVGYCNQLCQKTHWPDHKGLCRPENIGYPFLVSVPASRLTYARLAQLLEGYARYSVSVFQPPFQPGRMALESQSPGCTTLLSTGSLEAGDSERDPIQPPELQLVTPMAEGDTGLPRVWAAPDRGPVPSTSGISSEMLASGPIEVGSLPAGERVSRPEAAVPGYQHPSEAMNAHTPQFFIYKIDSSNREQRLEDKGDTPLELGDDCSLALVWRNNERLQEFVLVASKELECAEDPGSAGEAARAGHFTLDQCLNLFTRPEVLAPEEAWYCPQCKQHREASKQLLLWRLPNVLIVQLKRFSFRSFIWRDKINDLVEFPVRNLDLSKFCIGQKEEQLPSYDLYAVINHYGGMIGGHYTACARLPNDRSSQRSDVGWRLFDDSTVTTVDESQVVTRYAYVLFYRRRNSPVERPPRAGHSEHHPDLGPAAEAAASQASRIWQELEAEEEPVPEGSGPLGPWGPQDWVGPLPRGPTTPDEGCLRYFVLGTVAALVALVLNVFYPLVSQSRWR
Summary of the method: (§1)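 Fragment (200 µM) or vehicle was incubated for 3 h with triplicate HEK293T lysate samples of 495 µg, which were then treated with Biotin-Ahx-Ub-VS at 0.5 µM final for 1 h. Labelled DUBs were enriched on NeutrAvidin, digested with LysC and trypsin, and analysed by diaPASEF LC-MS/MS. Values are average log2 fragment/vehicle ratios from an unpaired t-test on global-median-normalised Spectronaut label-free quantities, using proteins with ≥2 unique peptides.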

USP24 = USP24 (UniProt Q9UPU5)
USP24, sequence (Q9UPU5 whole entry): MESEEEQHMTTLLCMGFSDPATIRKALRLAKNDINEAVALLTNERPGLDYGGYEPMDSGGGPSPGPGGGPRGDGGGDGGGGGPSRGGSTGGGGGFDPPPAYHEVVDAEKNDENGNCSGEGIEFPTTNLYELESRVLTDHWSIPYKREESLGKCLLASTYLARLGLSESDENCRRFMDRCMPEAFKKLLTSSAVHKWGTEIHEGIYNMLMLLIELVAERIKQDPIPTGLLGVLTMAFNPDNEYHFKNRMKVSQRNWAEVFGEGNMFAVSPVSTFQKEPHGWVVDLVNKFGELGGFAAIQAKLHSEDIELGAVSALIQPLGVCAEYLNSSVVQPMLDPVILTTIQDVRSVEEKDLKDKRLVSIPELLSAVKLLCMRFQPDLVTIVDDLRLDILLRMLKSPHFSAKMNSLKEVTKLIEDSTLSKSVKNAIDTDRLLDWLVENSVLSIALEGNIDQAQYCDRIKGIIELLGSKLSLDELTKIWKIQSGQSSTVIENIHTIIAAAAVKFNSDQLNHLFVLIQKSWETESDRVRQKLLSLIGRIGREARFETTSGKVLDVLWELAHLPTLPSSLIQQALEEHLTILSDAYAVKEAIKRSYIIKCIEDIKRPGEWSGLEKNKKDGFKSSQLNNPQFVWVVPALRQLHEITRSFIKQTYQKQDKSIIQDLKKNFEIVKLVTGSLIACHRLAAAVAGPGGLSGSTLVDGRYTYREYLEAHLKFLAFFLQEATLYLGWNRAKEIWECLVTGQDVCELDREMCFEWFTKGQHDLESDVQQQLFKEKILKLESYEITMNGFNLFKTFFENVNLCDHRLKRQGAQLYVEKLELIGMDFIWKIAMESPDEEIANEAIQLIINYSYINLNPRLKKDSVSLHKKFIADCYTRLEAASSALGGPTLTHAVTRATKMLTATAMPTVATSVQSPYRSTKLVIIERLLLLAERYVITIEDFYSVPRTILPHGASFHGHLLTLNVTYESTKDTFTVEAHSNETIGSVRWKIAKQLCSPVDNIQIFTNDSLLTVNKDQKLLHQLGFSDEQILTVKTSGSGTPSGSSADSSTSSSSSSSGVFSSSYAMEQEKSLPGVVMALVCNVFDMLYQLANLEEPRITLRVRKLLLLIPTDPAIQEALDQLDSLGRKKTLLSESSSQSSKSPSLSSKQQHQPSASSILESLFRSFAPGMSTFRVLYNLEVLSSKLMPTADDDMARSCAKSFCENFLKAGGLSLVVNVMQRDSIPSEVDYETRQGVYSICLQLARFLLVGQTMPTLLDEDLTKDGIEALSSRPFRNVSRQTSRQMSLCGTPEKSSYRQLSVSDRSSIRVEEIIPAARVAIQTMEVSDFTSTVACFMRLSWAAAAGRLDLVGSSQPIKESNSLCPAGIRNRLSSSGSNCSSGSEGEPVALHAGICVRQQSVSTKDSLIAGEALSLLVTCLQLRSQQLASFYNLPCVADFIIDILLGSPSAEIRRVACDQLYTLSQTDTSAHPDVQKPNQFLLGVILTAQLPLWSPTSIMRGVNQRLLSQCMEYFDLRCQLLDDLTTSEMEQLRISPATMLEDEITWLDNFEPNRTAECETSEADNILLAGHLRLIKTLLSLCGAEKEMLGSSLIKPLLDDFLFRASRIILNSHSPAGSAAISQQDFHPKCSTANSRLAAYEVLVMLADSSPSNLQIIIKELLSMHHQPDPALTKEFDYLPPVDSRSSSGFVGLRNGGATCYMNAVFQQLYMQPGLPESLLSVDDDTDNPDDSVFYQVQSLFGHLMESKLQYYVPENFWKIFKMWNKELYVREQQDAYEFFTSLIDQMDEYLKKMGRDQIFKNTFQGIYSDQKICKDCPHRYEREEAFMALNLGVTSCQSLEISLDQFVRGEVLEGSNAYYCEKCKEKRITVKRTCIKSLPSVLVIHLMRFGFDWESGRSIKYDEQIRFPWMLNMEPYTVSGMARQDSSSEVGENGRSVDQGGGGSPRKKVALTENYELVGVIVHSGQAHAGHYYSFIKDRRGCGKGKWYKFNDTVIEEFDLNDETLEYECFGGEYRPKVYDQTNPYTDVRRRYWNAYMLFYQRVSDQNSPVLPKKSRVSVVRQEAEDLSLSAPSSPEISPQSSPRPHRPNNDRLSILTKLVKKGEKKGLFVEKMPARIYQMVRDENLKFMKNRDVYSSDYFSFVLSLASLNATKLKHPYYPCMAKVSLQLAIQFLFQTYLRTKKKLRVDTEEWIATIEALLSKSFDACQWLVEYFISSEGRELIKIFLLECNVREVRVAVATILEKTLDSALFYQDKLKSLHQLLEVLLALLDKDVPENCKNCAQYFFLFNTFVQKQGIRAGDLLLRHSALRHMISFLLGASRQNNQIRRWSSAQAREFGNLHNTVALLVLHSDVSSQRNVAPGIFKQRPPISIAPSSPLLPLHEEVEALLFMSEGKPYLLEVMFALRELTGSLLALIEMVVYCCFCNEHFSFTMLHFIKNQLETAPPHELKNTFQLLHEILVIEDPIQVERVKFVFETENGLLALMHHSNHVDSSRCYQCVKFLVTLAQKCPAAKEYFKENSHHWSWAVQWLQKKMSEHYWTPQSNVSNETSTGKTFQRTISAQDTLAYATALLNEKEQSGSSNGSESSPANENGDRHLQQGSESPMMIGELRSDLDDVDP
Summary of the method: as §1

USP25 = biological target: T2, USP25 (UniProt Q9UHP3)
T2 sequence (whole entry): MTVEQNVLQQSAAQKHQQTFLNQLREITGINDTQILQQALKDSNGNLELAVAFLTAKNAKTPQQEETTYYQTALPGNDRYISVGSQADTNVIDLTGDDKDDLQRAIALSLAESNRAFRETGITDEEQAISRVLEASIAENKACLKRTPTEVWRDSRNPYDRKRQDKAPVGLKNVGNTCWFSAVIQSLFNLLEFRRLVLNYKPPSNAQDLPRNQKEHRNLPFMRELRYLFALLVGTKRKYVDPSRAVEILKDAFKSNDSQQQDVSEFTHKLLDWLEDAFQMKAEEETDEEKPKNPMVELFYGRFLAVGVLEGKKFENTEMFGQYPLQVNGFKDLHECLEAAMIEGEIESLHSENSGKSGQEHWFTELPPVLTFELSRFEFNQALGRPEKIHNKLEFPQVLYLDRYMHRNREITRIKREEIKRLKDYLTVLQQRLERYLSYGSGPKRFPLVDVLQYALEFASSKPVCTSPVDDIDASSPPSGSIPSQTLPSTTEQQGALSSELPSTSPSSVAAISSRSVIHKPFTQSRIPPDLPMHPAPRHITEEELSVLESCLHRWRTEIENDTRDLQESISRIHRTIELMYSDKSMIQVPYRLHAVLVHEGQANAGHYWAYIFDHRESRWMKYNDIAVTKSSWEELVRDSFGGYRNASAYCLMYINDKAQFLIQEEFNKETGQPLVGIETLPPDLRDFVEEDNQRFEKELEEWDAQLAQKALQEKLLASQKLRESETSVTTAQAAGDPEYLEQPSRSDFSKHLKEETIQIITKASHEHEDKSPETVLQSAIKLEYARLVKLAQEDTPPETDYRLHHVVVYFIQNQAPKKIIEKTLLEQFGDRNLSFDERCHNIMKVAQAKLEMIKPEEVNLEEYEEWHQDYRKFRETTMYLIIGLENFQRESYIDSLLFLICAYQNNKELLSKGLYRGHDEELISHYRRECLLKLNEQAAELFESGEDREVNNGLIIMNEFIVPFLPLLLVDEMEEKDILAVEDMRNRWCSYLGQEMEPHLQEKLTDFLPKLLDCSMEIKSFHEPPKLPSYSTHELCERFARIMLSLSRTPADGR
Summary of the method: as §1

USP28 = biological target: T3, USP28 (UniProt Q96RU2)
T3 sequence (whole entry): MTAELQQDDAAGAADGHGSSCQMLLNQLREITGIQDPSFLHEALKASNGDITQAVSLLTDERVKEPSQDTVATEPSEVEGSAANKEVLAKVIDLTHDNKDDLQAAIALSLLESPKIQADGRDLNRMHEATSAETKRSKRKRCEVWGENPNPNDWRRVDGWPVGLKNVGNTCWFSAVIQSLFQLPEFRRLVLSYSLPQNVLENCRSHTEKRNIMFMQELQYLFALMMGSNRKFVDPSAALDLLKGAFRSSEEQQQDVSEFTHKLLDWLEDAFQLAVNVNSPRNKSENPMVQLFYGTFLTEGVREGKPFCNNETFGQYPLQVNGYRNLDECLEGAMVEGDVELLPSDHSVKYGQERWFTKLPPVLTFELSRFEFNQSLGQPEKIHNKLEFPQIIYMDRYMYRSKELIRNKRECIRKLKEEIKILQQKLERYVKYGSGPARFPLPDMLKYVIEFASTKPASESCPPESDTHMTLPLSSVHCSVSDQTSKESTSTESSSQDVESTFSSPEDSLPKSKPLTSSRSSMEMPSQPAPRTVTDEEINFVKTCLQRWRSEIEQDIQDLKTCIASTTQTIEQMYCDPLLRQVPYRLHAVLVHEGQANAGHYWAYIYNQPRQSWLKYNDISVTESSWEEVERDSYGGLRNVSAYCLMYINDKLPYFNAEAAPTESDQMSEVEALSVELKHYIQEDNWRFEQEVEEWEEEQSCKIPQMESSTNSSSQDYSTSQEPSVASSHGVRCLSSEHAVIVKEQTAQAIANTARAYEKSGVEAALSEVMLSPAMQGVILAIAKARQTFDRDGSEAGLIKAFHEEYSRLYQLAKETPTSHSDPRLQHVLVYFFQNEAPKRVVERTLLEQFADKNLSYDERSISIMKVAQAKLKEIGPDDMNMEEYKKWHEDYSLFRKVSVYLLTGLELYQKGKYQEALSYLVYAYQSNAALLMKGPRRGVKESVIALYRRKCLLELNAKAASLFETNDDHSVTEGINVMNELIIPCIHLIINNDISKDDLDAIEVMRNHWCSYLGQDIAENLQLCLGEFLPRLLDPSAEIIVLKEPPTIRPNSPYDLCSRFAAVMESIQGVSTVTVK
Summary of the method: as §1

Measured: log2 ratio of Biotin-Ahx-Ub-VS probe labelling

O=C(CCl)N1CCOC2(CCC2)CC1
inactive: USP19 -0.704 | USP24 -0.23 | USP25 -0.448 | USP28 -0.346
